Compounds with a hit are over-represented: about 6.1% of the library has one in this group of screens.
DRD3 agonist: activates the human D3 dopamine receptor; P35462; AID 652048; hit rate 0.58% among 410,000; D3R DiscoveRx beta-arrestin cells, luminescence, 90 min; max activation, %; in the data active = max activation above about 30%; note: 0% is about no effect
Target sequence (P35462 whole entry, looked up): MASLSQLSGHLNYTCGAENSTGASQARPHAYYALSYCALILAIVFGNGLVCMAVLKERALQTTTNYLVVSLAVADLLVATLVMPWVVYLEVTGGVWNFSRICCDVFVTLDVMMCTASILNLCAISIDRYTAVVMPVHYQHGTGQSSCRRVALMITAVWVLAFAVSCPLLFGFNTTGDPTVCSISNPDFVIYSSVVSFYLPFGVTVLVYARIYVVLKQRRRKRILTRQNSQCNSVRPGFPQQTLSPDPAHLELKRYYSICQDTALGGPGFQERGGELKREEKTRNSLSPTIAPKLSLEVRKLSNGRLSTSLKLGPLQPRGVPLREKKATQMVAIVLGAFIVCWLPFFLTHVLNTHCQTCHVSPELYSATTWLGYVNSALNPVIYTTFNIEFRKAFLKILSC
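Agonist-mode cell screen: cells plated at 1500/well and incubated overnight at 37 °C, then exposed to library compounds for 90 min at 37 °C. Detection reagent was added for 30–60 min at room temperature, and luminescence was read.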
D1 ag: activates the human D1 dopamine receptor; HEK293 T-REx D1 cells, calcium flux, agonist mode; hit rate 1% among 360,000; activation, % at 2 µM; P21728; in the data active = activation above about 30%; note: 0% is about no effect
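Inducible HEK293 T-REx D1 cells, force-coupled to calcium signalling, were plated at 4000 cells/well with tetracycline and held overnight at 30 C. After no-wash calcium dye loading, compound-evoked calcium rise over 180 s flagged agonists.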
DRD3 antagonist: antagonists of human D3 dopamine receptor; D3R cells, DiscoveRx beta-arrestin luminescence, antagonist mode; active compounds read low; max response, negative = inhibition, %; hit rate 2.5% among 360,000; in the data active = max response below about -50%; inconclusive = no clear call, values can overlap the other calls; note: % is set by controls: 0 for no effect and ±100 for the full control effect
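Cells plated overnight at 1500 cells/well, then exposed to library compounds with dopamine controls for 90 minutes at 37 degrees C. DiscoveRx reagent added for 30–60 minutes at room temperature; luminescence read, quantitative HTS format.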
D1 antagonist: human D1 dopamine receptor antagonism; HEK293 TREx D1 cells, calcium flux, dopamine EC80; active compounds read low; activity change, negative = inhibition, % at 10 µM; hit rate 3.2% among 360,000; in the data active = activity change below about -30%; note: % is set by controls: 0 for no effect and ±100 for the full control effect
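Calcium flux readout: force-coupled, inducible Hek293 Trex D1 line, cells induced overnight at 30 C with tetracycline, dye-loaded 30–90 min at RT. Antagonism scored against EC80 dopamine challenge given 180 s after compound.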
D1 PAM: potentiators of human D1 dopamine receptor; potentiation, % at 10 µM; HEK293 TREx D1 cells, calcium flux, dopamine EC20 potentiation; hit rate 0.036% among 360,000; P21728; in the data active = potentiation above about 30%; note: 0% is about no effect
Active calls of the source: *; u = inconclusive; x = no result given; ! = not active in a repeat.

SMILES	DRD3 agonist	D1 ag	DRD3 antagonist	D1 antagonist	D1 PAM
COc1ccc(CCN(C)C(=O)Cc2ccc(-c3ccccc3)cc2)cc1OC	5.2	10.2	-8.9	-31.5*	-1.9
COC(=O)CNC(=O)C1CCN(S(=O)(=O)c2cnc[nH]2)CC1	-2.2	2.7	31.9	6.6	-1.8
Cc1ccc(C(C)(C)C)cc1S(=O)(=O)Nc1cccc(C(=O)N2CCN(c3ccccn3)CC2)c1	5.8	33.3*	15.8	2.9	2.7
COC(=O)c1ccc(N)c(CS(=O)(=O)c2ccc(Cl)cc2)c1	1.8	0.4	17.3	-4.0	-3.0
CC(=O)c1cc(-c2ccccc2)n(CC(=O)NC2CCCCCC2)c1C	-5.6	-0.9	x	0.2	-4.2
COc1ccc(CC(=O)N2CCc3c([nH]c4ccccc34)C2c2ccc(SC)cc2)cc1 (centres undefined)	2.4	0.7	x	-39.7*	-1.4
CCCC1=NN2C(=N)/C(=C\c3cc(C)n(-c4cc(C)cc(C)c4)c3C)C(=O)N=C2S1	-9.3	40.0*	-57.5*	-60.3*	-1.3
Cc1cc(C)c(O)c(CN(C)Cc2cc(Cl)cc(Cl)c2O)c1	41.5*	x	16.6	x	x
CCN1CCN(C(c2ccccc2Cl)c2c(O)cc(C)n(Cc3ccco3)c2=O)CC1 (centres undefined)	0.1	0.2	x	-9.0	-1.4
CSc1ncccc1C(=O)Nc1ccc(S(=O)(=O)NC2=NCCCCC2)cc1	19.6	2.5	15.3	-53.9*	-4.4
CCc1ccc(CNC(=O)c2ccc3c(c2)c(C)c(C)n3Cc2ccccc2)cc1	-8.7	2.7	x	-2.1	-4.8
Fc1ccc(-c2cc(C(F)(F)F)nc(NCc3ccccc3)n2)cc1	-10.0	36.1*	x	-3.2	1.3
CC(=O)N1c2ccc(S(=O)(=O)N(C)CC(=O)Nc3ccccc3C)cc2CC1C (centres undefined)	2.9	4.2	-0.8	-7.2	-0.8
CCCNc1ncnc2onc(C)c12	-2.5	4.4	-6.8	-0.9	3.1
COc1ccc(CNC(=O)c2ccc(NC(=O)N3CCCCc4ccccc43)cc2)cc1	-12.7	-0.5	x	3.9	-4.3
O=C(O)Cn1nnnc1SCC(=O)Nc1ccccc1F	-2.8	2.0	11.6	1.4	-8.4
O=S(=O)(Cc1ccccc1)Nc1ccccc1	0.3	2.8	8.5	-10.7	-2.9
CCOc1ccc(-n2nc3c(=O)[nH]nc(C)c3c2C)cc1	1.3	0.3	-5.4	-59.8*	-0.4
CCN1CCN(Cc2ccc(NC(=O)CC3Oc4ccc(C)cc4NC3=O)cc2)CC1 (centres undefined)	-9.3	1.6	-10.0	5.0	x
O=C(COc1ccc(Cl)cc1Cl)N/N=C/c1ccc[nH]1	-2.2	1.1	-0.6	-8.3	-4.8
O=C(OCC(=O)N1CCN(c2ccccc2)CC1)c1ccccc1[N+](=O)[O-]	8.1	3.3	-3.5	-36.2*	-15.5
CCCNS(=O)(=O)c1ccc(OCC(=O)N2CCCC2)cc1	6.3	2.6	2.9	-2.1	4.0
O=[N+]([O-])c1ccc(S(=O)Cc2ccccc2)c([N+](=O)[O-])c1 (centres undefined)	-38.6	x	-101.9*	x	x
Cc1ccc(OCc2nc(-c3ccc(C(=O)N4CCN(c5cc(Cl)ccc5C)CC4)cc3)oc2C)cc1	-6.1	5.2	x	-33.9*	-4.8
Cc1cc(S(=O)(=O)NC2CCCCC2)ccc1-n1cnnn1	3.3	10.1	8.9	-30.4*	-4.7
SMILES	DRD3 agonist	D1 ag	DRD3 antagonist	D1 antagonist	D1 PAM
CC(C)Cn1c(N)c(C(=O)COC(=O)c2cc(C(F)(F)F)nc3ccccc23)c(=O)n(C)c1=O	33.9*	-0.8	94.7	-17.9	-5.9
CCOc1ccc(N2CC(C(=O)NCCc3c[nH]c4ccc(C)cc34)CC2=O)cc1 (centres undefined)	15.0	1.3	6.2	-14.4	-3.9
Cc1cccc(Nc2nnc(SC/C(O)=C(\C#N)c3nc4ccccc4[nH]3)s2)c1C	33.1*	1.9	53.2	-5.9	-0.1
Cc1cc(C)[n+]2n1C(=O)C(c1ccccc1)=C2[O-]	49.7*!	1.6	-13.4	0.0	-0.1
COc1ccc(-c2cn3c(C)c(C(=O)Nc4cccc(C)n4)sc3n2)cc1	11.6	1.3	28.4	-59.1*	-4.3
CCOCCCNC(=O)C1CCN(C(=O)c2cc3sccc3n2C)CC1	7.1	-1.0	x	-83.6*	-6.2
Cc1ccc(CNc2ncnc3onc(C)c23)cc1	-11.4	20.7	x	-18.3	-9.2
Cc1ccnn1CC(=O)N/N=C/c1ccc2c(c1)OCO2	-8.2	2.7	u	-47.4*	-3.6
Cc1ccsc1CCNC(=O)C1CCC(=O)N(CCc2cccc(F)c2)C1 (centres undefined)	0.6	3.4	-4.7	-37.2*	-3.0
CCOc1ccc(CNC(=O)c2ccccc2NC(=O)c2nsc3ccccc23)cc1	-17.2	0.9	x	-5.2	-0.8
Fc1ccc(NC(=S)N2CCN(c3cccc(C(F)(F)F)c3)CC2)cc1	-4.5	9.6	u	-38.4*	-10.4
N#C/C(=C/c1ccc(N2CCCCCC2)o1)c1ccc(Cl)cc1	-25.9	-1.3	-64.1*	-8.6	-3.7
Cc1ccc(C)c(OCCC(=O)OCC(=O)NCc2ccccc2)c1	8.8	2.4	-3.9	7.1	-4.3
CCn1nnnc1SCC(=O)NNC(=O)C1CCCCC1	-2.5	3.5	-80.2*	6.0	-8.1
Cn1c(N)c(C(=O)COC(=O)c2cc(-c3ccccc3)nc3ccccc23)c(=O)n(Cc2ccccc2)c1=O	10.2	3.0	24.0	1.5	-4.7
CC(=O)c1ccc(OC2(C)CCN(CCOc3ccc(C)cc3)C2)cc1 (centres undefined)	48.2*	x	-17.9	x	x
C=CCN(c1ccc(C(=O)OC)cc1)S(=O)(=O)c1ccccc1	1.5	-2.9	-75.5*	-5.3	-8.0
N#Cc1c(N)nc2c3c(sc(=N)c2c1N)NC(=O)CC3c1c(F)cccc1Cl (centres undefined)	-1.4	4.9	-10.6	0.7	-7.3
O=c1c2cccnc2[nH]c(=S)n1CCCN1CCN(c2ccc(F)cc2)CC1	0.2	2.2	-65.3*	-11.2	-8.6
CSc1ccc(CCNS(=O)(=O)c2cc(-c3cc(C)no3)ccc2C)cc1	13.4	5.7	x	-16.4	-2.2
N#Cc1cc2cc3c(cc2nc1SCC(=O)OC1CCCCC1)OCO3	0.4	9.1	-10.1	-31.6*	5.7
O=S(=O)(Nc1cc(Cl)ccc1-n1cncn1)c1ccc(F)cc1	-0.7	4.3	-5.0	-0.5	-0.6
O=C(NCC1CCCO1)c1cccc(NC(=O)c2ccccc2)c1 (centres undefined)	2.5	2.5	-4.7	-31.1*	3.4
COc1cccc(N2CCN(Cc3cccnc3)CC2)c1	-12.2	0.6	u	-8.4	-4.8
NC(=O)c1cc[n+](CC2=C(C(=O)[O-])N3C(=O)[C@@H](NC(=O)Cc4cccs4)[C@H]3SC2)cc1	7.4	x	x	x	x
Clc1ccc(OCCN2CCCCC2)cc1Cl	-9.0	7.0	-78.8*	21.6	-4.0
